The text below walks through data of PubChem BioAssay (NCI).

A short description of test [1]: NCI Yeast Anticancer Drug Screen. Data for the rad50 strain (AID 155).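 Also: 0% = growth of vehicle-only cultures of the same strain.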 As to conditions: S. cerevisiae rad50 strain growth inhibition, active compounds read high. In short, it runs like this: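 Inhibition values express reduced yeast growth in compound-treated cultures relative to vehicle-treated controls.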
A short description of test [2]: NCI Yeast Anticancer Drug Screen. Data for the mec2-1 strain (AID 157). To be noted: S. cerevisiae mec2-1 strain, active compounds read high. In short, it runs like this: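 Each compound was tested on mec2-1 yeast, a strain altered in DNA damage repair or cell cycle control. Growth inhibition is reported relative to vehicle.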
A short description of test [3]: NCI Yeast Anticancer Drug Screen. Data for the sgs1 mgt1 strain (AID 161).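 Also: 0% = growth of cultures given vehicle only.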 As to conditions: S. cerevisiae sgs1 mgt1 strain, active compounds read high. Summed up: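 Inhibition of yeast growth, normalised to vehicle-treated controls, is reported for a strain bearing genetic alterations in DNA damage repair.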
Test [4] in a line: NCI Yeast Anticancer Drug Screen. Data for the cln2 rad14 strain (AID 165).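 Also: 0% = growth equal to vehicle treated cultures.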 As to conditions: S. cerevisiae cln2 rad14 strain, active compounds read high. Summed up:
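Test compounds were added to cln2 rad14 yeast cultures; inhibition of growth was then determined by comparison with vehicle treatment.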

Test [5] can be described thus: NCI Yeast Anticancer Drug Screen. Data for the bub3 strain (AID 167). As to conditions: S. cerevisiae bub3 mutant strain, active compounds read high. In short, it runs like this:
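Steps: expose the mutant yeast strain to compound; grow alongside vehicle-treated cultures; measure growth; express inhibition against the vehicle cultures.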

A short description of test [6]: NCI Yeast Anticancer Drug Screen. Data for the mlh1 rad18 strain (AID 175). To be noted: S. cerevisiae mlh1 rad18 strain growth inhibition, active compounds read high. In short, it runs like this: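 Inhibition values reflect reduced growth of mutant yeast versus vehicle-treated controls following compound exposure; the mutations affect DNA damage repair.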
Setting [7] is: at 5.0 µM (retest, dose inferred, filed as 0.5).
Where [8] appears, read: at 50.0 µM (retest, dose inferred, filed as 5.0).

This is part of a sample that, as a whole, favours compounds with a hit. Of some 79,000 tested, about 15% had one in any assay. Unmarked numbers belong to inactive results. Active and inactive are the calls of the source. Rule as the data show it: active = growth inhibition above about 70%; inactive = the rest.

For `O=C(Nc1cc(Cl)c(Cl)cc1Cl)C(=O)C(C(=O)c1ccc2ccccc2c1)C1OC(=O)c2ccccc21` (stereo not given), the growth inhibition was 17% in test [1] (setting [7]); 17% in test [1] (setting [8]); 67.7% in test [1] (at 50.0 µM); 2% in test [2] (setting [7]); 2% in test [2] (setting [8]); 37.2% in test [2] (at 50.0 µM). Moreover, the growth inhibition in test [3] (setting [7]) is 15%; in test [3] (setting [8]), 15%; in test [3] (at 50.0 µM), 63.9%; in test [4] (setting [7]) it was 6%; in test [4] (setting [8]), 6%; in test [4] (at 50.0 µM) it was 64.5%. Further, the growth inhibition in test [5] (setting [7]) is -8%; in test [5] (setting [8]) it was -8%; in test [5] (at 50.0 µM) it was 59.2%; in test [6] (setting [7]), -14%; in test [6] (setting [8]), -14%; in test [6] (at 50.0 µM), 40%.
With `COC(=O)c1cc[nH]c(=O)c1`, the growth inhibition was -150% in test [1] (setting [7]); -166% in test [1] (setting [8]); 9.2% in test [1] (at 50.0 µM); -48% in test [2] (setting [7]); -56% in test [2] (setting [8]); 12.2% in test [2] (at 50.0 µM). The growth inhibition was -62% in test [3] (setting [7]); -68% in test [3] (setting [8]); 11.4% in test [3] (at 50.0 µM); -55% in test [4] (setting [7]); -70% in test [4] (setting [8]); -18.8% in test [4] (at 50.0 µM). The growth inhibition in test [5] (setting [7]) was -71%; in test [5] (setting [8]), -86%; in test [5] (at 50.0 µM), 0.55%; in test [6] (setting [7]), -138%; in test [6] (setting [8]), -122%; in test [6] (at 50.0 µM), 60.8%.
Consider `O=C1NN(C2=NNC3(C(=O)N2)c2ccccc2-c2ccccc23)C(c2ccccc2)=N/C1=C/c1ccc(Cl)cc1`, for which the growth inhibition in test [1] (setting [7]) was -9%; in test [1] (setting [8]) it was -5%; in test [1] (at 50.0 µM), 32.4%; in test [2] (setting [7]), -13%; in test [2] (setting [8]), -5%; in test [2] (at 50.0 µM), 17.4%. In addition, the growth inhibition was -1% in test [3] (setting [7]); 6% in test [3] (setting [8]); -13.5% in test [3] (at 50.0 µM); -10% in test [4] (setting [7]); 3% in test [4] (setting [8]); -3.25% in test [4] (at 50.0 µM). Besides, the growth inhibition in test [5] (setting [7]) is -16%; in test [5] (setting [8]) it was -16%; in test [5] (at 50.0 µM), 18.4%; in test [6] (setting [7]), -48%; in test [6] (setting [8]) it was -10%; in test [6] (at 50.0 µM) it was 44.1%.
As to `NC(=O)c1ccccc1OC(=O)NCCO`, the growth inhibition was 6% in test [1] (setting [7]); -3% in test [1] (setting [8]); 3.2% in test [1] (at 50.0 µM); -2% in test [2] (setting [7]); -5% in test [2] (setting [8]); -1.7% in test [2] (at 50.0 µM). The growth inhibition in test [3] (setting [7]) is 3%; in test [3] (setting [8]), 2%; in test [3] (at 50.0 µM), -1.2%; in test [4] (setting [7]), -1%; in test [4] (setting [8]), -7%; in test [4] (at 50.0 µM), 35.8%. Further, the growth inhibition in test [5] (setting [7]) was -4%; in test [5] (setting [8]) it was 3%; in test [5] (at 50.0 µM) it was 1.7%; in test [6] (setting [7]), 0%; in test [6] (setting [8]), 7%; in test [6] (at 50.0 µM), 7.35%.
`Nc1ccc(-c2nc3ccccc3s2)cc1I`: the growth inhibition in test [1] (setting [7]) was 34%; in test [1] (setting [8]) it was 71% (active); in test [1] (at 50.0 µM), 84.3% (active); in test [2] (setting [7]) it was 20%; in test [2] (setting [8]), 74% (active); in test [2] (at 50.0 µM), 89.1% (active). Moreover, the growth inhibition in test [3] (setting [7]) was 44%; in test [3] (setting [8]) it was 88% (active); in test [3] (at 50.0 µM) it was 87.3% (active); in test [4] (setting [7]), 50%; in test [4] (setting [8]), 68%; in test [4] (at 50.0 µM) it was 86.2% (active). Also, the growth inhibition is 53% in test [5] (setting [7]); 95% (active) in test [5] (setting [8]); 84.2% (active) in test [5] (at 50.0 µM); 27% in test [6] (setting [7]); 77% (active) in test [6] (setting [8]); 84% (active) in test [6] (at 50.0 µM).
For the compound `CN(C)C(=S)/N=c1\ss/c(=N\S(=O)(=O)c2ccccc2)n1-c1ccccc1`, the growth inhibition was 0% in test [1] (setting [7]); 0% in test [1] (setting [8]); 37.6% in test [1] (at 50.0 µM); -5% in test [2] (setting [7]); -13% in test [2] (setting [8]); 51.9% in test [2] (at 50.0 µM). Moreover, the growth inhibition in test [3] (setting [7]) was -2%; in test [3] (setting [8]) it was 26%; in test [3] (at 50.0 µM), 64.9%; in test [4] (setting [7]), -10%; in test [4] (setting [8]), -21%; in test [4] (at 50.0 µM), 9.6%. The growth inhibition is -52% in test [5] (setting [7]); -2% in test [5] (setting [8]); 29.1% in test [5] (at 50.0 µM); -1% in test [6] (setting [7]); 15% in test [6] (setting [8]); 59.7% in test [6] (at 50.0 µM).
In the case of `O=C(COc1ccccc1)Oc1c(Cl)c(Cl)c(Cl)c(Cl)c1Cl`, the growth inhibition in test [1] (setting [7]) is 23%; in test [1] (setting [8]), 94% (active); in test [1] (at 50.0 µM) it was 94% (active); in test [2] (setting [7]), 28%; in test [2] (setting [8]) it was 97% (active); in test [2] (at 50.0 µM) it was 98% (active). Also, the growth inhibition in test [3] (setting [7]) was 34%; in test [3] (setting [8]), 98% (active); in test [3] (at 50.0 µM), 96% (active); in test [4] (setting [7]) it was 10%; in test [4] (setting [8]) it was 97% (active); in test [4] (at 50.0 µM), 96% (active). Moreover, the growth inhibition in test [5] (setting [7]) was 11%; in test [5] (setting [8]), 96% (active); in test [5] (at 50.0 µM), 98.3% (active); in test [6] (setting [7]), 23%; in test [6] (setting [8]), 97% (active); in test [6] (at 50.0 µM) it was 97.5% (active).
On to `Clc1cc(Cl)c2cc3cccc[n+]3cc2c1Cl`, for which the growth inhibition in test [1] (setting [7]) was 0%; in test [1] (setting [8]), 19%; in test [1] (at 50.0 µM), 90.2% (active); in test [2] (setting [7]) it was -11%; in test [2] (setting [8]), 33%; in test [2] (at 50.0 µM) it was 93.5% (active). Besides, the growth inhibition was 2% in test [3] (setting [7]); -18% in test [3] (setting [8]); 79.2% (active) in test [3] (at 50.0 µM); 4% in test [4] (setting [7]); 31% in test [4] (setting [8]); 54.2% in test [4] (at 50.0 µM). The growth inhibition was -12% in test [5] (setting [7]); 49% in test [5] (setting [8]); 87.8% (active) in test [5] (at 50.0 µM); -14% in test [6] (setting [7]); 55% in test [6] (setting [8]); 96.1% (active) in test [6] (at 50.0 µM).
Turning to `CC(C)NC(=O)CN1C(=O)NC(C)(c2ccccc2)C1=O` (stereo not given), the growth inhibition was -4% in test [1] (setting [7]); -1% in test [1] (setting [8]); 75.5% (active) in test [1] (at 50.0 µM); 6% in test [2] (setting [7]); 8% in test [2] (setting [8]); 67% in test [2] (at 50.0 µM). Besides, the growth inhibition in test [3] (setting [7]) was -4%; in test [3] (setting [8]) it was 11%; in test [3] (at 50.0 µM), 53.5%; in test [4] (setting [7]) it was 2%; in test [4] (setting [8]), -3%; in test [4] (at 50.0 µM), 90.8% (active). Further, the growth inhibition in test [5] (setting [7]) is -3%; in test [5] (setting [8]) it was 1%; in test [5] (at 50.0 µM), 79.2% (active); in test [6] (setting [7]), 11%; in test [6] (setting [8]), 13%; in test [6] (at 50.0 µM), 70.3% (active).
Turning to `CN(C)CCN(C)N=Nc1c(-c2ccc(Cl)cc2)n[nH]c1C(F)(F)F`, the growth inhibition in test [1] (setting [7]) was 98% (active); in test [1] (setting [8]) it was 99% (active); in test [1] (at 50.0 µM) it was 98.8% (active); in test [2] (setting [7]) it was 99% (active); in test [2] (setting [8]), 99% (active); in test [2] (at 50.0 µM), 99.7% (active). In addition, the growth inhibition is 99% (active) in test [3] (setting [7]); 99% (active) in test [3] (setting [8]); 99.4% (active) in test [3] (at 50.0 µM); 99% (active) in test [4] (setting [7]); 99% (active) in test [4] (setting [8]); 99.3% (active) in test [4] (at 50.0 µM). Besides, the growth inhibition in test [5] (setting [7]) is 99% (active); in test [5] (setting [8]), 99% (active); in test [5] (at 50.0 µM), 96% (active); in test [6] (setting [7]), 99% (active); in test [6] (setting [8]), 99% (active); in test [6] (at 50.0 µM), 99.5% (active).
